BoNT A protease – BoNT/A light chain protease inhibitors, primary screen, biochemical, flow cytometry, MLPCN library; Botulinum neurotoxin type A light chain protease (Clostridium botulinum A str. ATCC 3502); multiplex microsphere protease substrate cleavage; inhibition, % at 10 µM; 360,000 compounds, 0.17% hits; also: plate controls were buffer without enzyme for full effect and enzyme alone for no effect
GDH-TPI inh – GDH-TPI coupling enzyme inhibitors, primary screen, artefact control for M. tuberculosis FBA inhibitor project, biochemical, absorbance, full deck. GDH-TPI coupled enzyme counterscreen, NADH absorbance. inhibition, % at 4.8 µM. 360,000 compounds, 1.2% hits; in the data active = inhibition above about 30%;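 also: 0% = DMSO wells and 100% = wells lacking the enzyme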
BoNT-F LC inh – BoNT/F light chain protease inhibitors, primary screen, biochemical, flow cytometry, MLPCN library. Multiplex microsphere protease cleavage assay. inhibition, % at 10 µM. 360,000 compounds, 0.22% hits. AID 588497, 2011; in the data active = inhibition above about 35%, passing the limit was not always enough; inconclusive = no clear call, values can overlap the other calls; also: plate controls were buffer without enzyme for full effect and enzyme alone for no effect
Anthrax LF inh2 – Bacillus anthracis LF protease inhibitors, primary screen, biochemical, multiplex microsphere, MLPCN library; 360,000 compounds, 0.12% hits; AID 588501, 2011; inhibition, % at 10 µM; Lethal factor (Bacillus anthracis), P15917; multiplex microsphere protease cleavage assay; also: plate controls were buffer without enzyme for full effect and enzyme alone for no effect
Bead autofluor – counter-screen for toxin protease inhibitors: compound fluorescence | fluorescence intensity (concentration not given with the values) | 360,000 compounds, 3.1% hits | AID 624483 | compound autofluorescence counterscreen, microsphere flow cytometry; active compounds read high; in the data active = fluorescence intensity above about 16000; inconclusive = no clear call, values can overlap the other calls
FBA Mtb inh – Mtb FBA enzyme inhibitors, primary screen, biochemical, fluorescence, strain H37Rv; Fructose-bisphosphate aldolase (Mycobacterium tuberculosis (strain ATCC 25618 / H37Rv)), …; purified M. tuberculosis FBA, fluorescence read-out; inhibition, % at 1 µM; 360,000 compounds, 2.3% hits; in the data active = inhibition above about 27%;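 also: 0% = vehicle and 100% = reference inhibitor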
Target sequence (P9WQA3 whole entry, looked up): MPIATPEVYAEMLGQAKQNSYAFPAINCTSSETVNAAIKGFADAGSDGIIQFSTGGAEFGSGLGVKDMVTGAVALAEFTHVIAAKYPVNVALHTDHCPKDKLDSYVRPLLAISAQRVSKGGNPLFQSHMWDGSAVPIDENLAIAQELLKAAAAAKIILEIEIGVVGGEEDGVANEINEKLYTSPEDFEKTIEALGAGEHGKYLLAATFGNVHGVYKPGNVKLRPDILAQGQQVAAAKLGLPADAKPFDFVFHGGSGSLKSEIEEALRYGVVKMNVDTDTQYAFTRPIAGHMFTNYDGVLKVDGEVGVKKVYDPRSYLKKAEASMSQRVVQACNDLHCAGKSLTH
Numbers without * were called inactive; u = inconclusive; x = not tested or not shown; + = active, no number. Only some compounds are listed: those with a hit (about 6.7% of all), similar ones and a draw of the others. Rule as the data show it, unless noted: active = inhibition above about 30%; inconclusive = no clear call, values can overlap the other calls; inactive = below that.

SMILES | BoNT A protease | GDH-TPI inh | BoNT-F LC inh | Anthrax LF inh2 | Bead autofluor | FBA Mtb inh
COc1ccc(CC2CCOC2=O)cc1 (stereo not drawn) | 5 | -2 | 10 | -9 | 20533* | -5
CCCCc1n[nH]c2c1/C(=N/O)CC(C)(C)C2 | -1 | 4 | -15 | -2 | 4781 | 0
CCc1nc2sc3ccccc3c(=O)c2c(=O)n1Cc1ccc(OC)cc1 | x | 34* | x | x | x | -3
O=C(c1ccc(CNS(=O)(=O)c2ccccc2)cc1)N1CCN(c2ccccn2)CC1 | 0 | -4 | -15 | -6 | 4025 | 4
COc1ccc(C2=NN(C)C(=NCc3ccccc3)SC2)cc1 | -2 | 6 | -5 | -4 | 24219* | 0
COc1cccc(CNC(=O)C2CCN(Cc3cnn(-c4ccccc4)c3-n3cccc3)CC2)c1 | 0 | -6 | 4 | 3 | 5706 | -8
Cc1ccc(CSc2nnc(CC(=O)Nc3ccc(C)cc3)n2C)cc1 | 2 | -6 | 3 | -1 | 19547* | 3
O=[N+]([O-])c1cc(-c2nc(-c3ccncc3)no2)ccc1Cl | 0 | 5 | 5 | 1 | 1970 | 0
Cc1ccc(/C=C/c2nnc(-c3cccc(C)c3)o2)cc1 | 1 | 0 | -10 | 2 | 5982 | 0
c1cc(-c2ccc(CN3CCOCC3)cc2)n2ccnc2c1 | 0 | 8 | -1 | -3 | 3730 | +
CCOC(=O)N(C)c1ccc(C(O)(C(=O)OCC)C(F)(F)F)cc1 (stereo not drawn) | -1 | -4 | 0 | -1 | 22785* | -1
O=C(CCc1ccccc1)NC1(Cc2ccccc2)CCN(CCc2cccs2)C1=O (stereo not drawn) | 0 | 1 | -2 | 5 | 4387 | -2
Cc1cc(C(=O)N2CCN(c3ncccn3)CC2)c(C)o1 | -4 | -8 | -3 | -1 | 21168* | -1
CCOC(=O)N1CCN(c2cc(N)c([N+](=O)[O-])cc2F)CC1 | 1 | 11 | 0 | 0 | 20374* | -10
OC(c1ccccn1)C(O)c1ccccn1 (stereo not drawn) | -1 | 4 | -4 | -6 | 3960 | 0
CCCc1cc(=O)oc2c3c(cc(OCC(=O)NCc4ccncc4)c12)OC(C)(C)CC3 | 0 | 25 | -6 | -2 | 4436 | +
COc1cc(C(=O)N(Cc2ccco2)Cc2cc3ccccc3[nH]c2=O)cc(OC)c1OC | u | 27 | -4 | -1 | 23180* | 1
Cc1cc2nc(CO)[nH]c2cc1C | 1 | 3 | 0 | 7 | 2805 | 5
CCOc1ccc(Nc2c3ccccc3nc3ccccc23)cc1 | -1 | 4 | -6 | -5 | 3366 | 25
CCCCC1(CC)C(=O)NC(=O)NC1=Nc1ccc(OC)cc1 (stereo not drawn) | 3 | -6 | 5 | -1 | 21503* | -2
Cc1cc(C)n(CC(O)Cn2cnc3c2c(=O)n(C)c(=O)n3C)n1 (stereo not drawn) | -1 | -12 | -5 | -4 | 22564* | -2
Cc1cc(C)c(C)c(S(=O)(=O)N2CCN(c3ncnc4ccccc34)CC2)c1C | 1 | 0 | 2 | 8 | 8771 | 3
Cc1ccc(S(=O)(=O)c2nc(C)oc2N2CCOCC2)cc1 | 0 | -4 | -6 | 2 | 4543 | 2
COc1ccc(NC(=O)CN2C(=O)NC(C)(c3ccc4c(c3)OCCO4)C2=O)cc1S(N)(=O)=O (stereo not drawn) | 0 | 1 | 2 | 2 | 3857 | 0
CC(C)OP(=O)(OC(C)C)C(O)c1ccc(Br)cc1 (stereo not drawn) | -1 | 4 | -13 | -1 | 1990 | 2
O=C(N/N=C\c1ccc2c(c1)OCO2)c1ccco1 | 1 | 43* | 2 | 1 | 2576 | 4
COc1ccc(/C(CC2OC(=O)c3ccccc32)=N\NC(N)=O)cc1 (stereo not drawn) | 0 | 9 | -1 | 1 | 2648 | -2
Cn1c(-c2cccc([N+](=O)[O-])c2)cnc1NCc1cccc([N+](=O)[O-])c1 | 0 | 8 | -3 | -11 | 4252 | 1
Nc1nccnc1C(=O)OCC(=O)c1ccc[nH]1 | 0 | 12 | -7 | 5 | 5964 | 165*
Cc1ccc(CNc2oc(-c3cccs3)nc2C#N)cc1 | -2 | 7 | -2 | -4 | 10073 | +
